Bioassay records deposited in PubChem by Broad Institute.
An excerpt weighted towards active compounds, which were near 3.4% of everything screened.
EWS-Fli inh: blocks EWS/Fli oncoprotein-driven transcription | inhibition, % at 12.6 µM | 350,000 tested, 0.67% active | A673 NR0B1-luciferase reporter, viability-normalised | AID 651661;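 active = mean inhibition of at least 50% after viability correction, with every replicate also passing that limit; inconclusive = mean reaches 50% but only one of two replicates passes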;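 also: firefly luciferase signal divided by Alamar Blue viability fluorescence both relative to DMSO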
rRNA inh HTS: inhibits bacterial ribosomal RNA function over humanized ribosomes; E. coli WT GFP vs humanized-ribosome RFP mutants, fluorescence, 24 h; stronger effect = lower value; DMSO median 0, no signal -100; GFP signal change (wild-type ribosome), % (no concentration beside the values); 350,000 tested, 1.6% active; AID 720706;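 active = significant combined selectivity score with lowered wild-type GFP, culture density cut under 30%, mutant RFP and density less affected; inactive = any of these conditions unmet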
SIRT5 block: inhibitors of human sirtuin-5 desuccinylase | Purified SirT5, succinyl-peptide AMC, trypsin-coupled fluorescence | inhibition, % at 15 µM | 330,000 tested, 1.1% active; in the data active = inhibition above about 15%; inconclusive = no clear call, values can overlap the other calls
Target sequence (Q9NXA8 whole entry, looked up): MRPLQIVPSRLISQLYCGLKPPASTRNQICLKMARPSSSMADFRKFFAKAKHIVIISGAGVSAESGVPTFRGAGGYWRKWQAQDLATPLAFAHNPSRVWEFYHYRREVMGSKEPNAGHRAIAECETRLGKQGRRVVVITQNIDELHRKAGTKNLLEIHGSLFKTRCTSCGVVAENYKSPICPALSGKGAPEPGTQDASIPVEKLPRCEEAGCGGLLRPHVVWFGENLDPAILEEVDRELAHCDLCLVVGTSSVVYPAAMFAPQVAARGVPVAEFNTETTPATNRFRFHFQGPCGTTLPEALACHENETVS
PAX8 reporter: PAX8 transcriptional activity inhibition; inhibition, % at 12.6 µM; RMG-I TPO-luciferase reporter, SteadyGlo, 24 h; 360,000 tested, 1.2% active; AID 652154;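 active = mean replicate inhibition at least 60% with every replicate also reaching 60%; inconclusive = only one of the two criteria is met; inactive = mean below 60% and not all replicates reaching 60%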;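 also: luciferase light reporting Pax8 driven TPO promoter activity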
LGR2 antag: blocks bursicon-induced cAMP signaling via Drosophila LGR2 | inhibition, % at 9.99 µM | 380,000 tested, 0.35% active | AID 720647 | HEK293 LGR2, CRE-luciferase, bursicon-stimulated, 4 h;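 active = drop in luminescence signal, shown as inhibition above about 50% in the replicate tests, limit read from the data, passing the limit was not always enough; inconclusive = probably only some replicates passing the limit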;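 also: agonist challenge used bursicon conditioned medium at about half maximal strength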
PGC1a acetyl inh: lowers PGC1a acetylation signal in U2OS cells; AID 651687; AlphaScreen anti-acetyl-lysine; with virally co-expressed GCN5 acetyltransferase; 350,000 tested, 0.17% active; inhibition, % at 15.6 µM;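 active = every replicate shows inhibition of at least 40%; inconclusive = mean inhibition at least 40% but some replicate below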
Large screens that a line does not name were inactive.

NC(=S)NN=C1CCC2(CCCCC2)CC1	SIRT5 block 25.3
CCN(CC)c1ccc(S(=O)(=O)N2CCOCC2)cc1NC(=O)CN1CCN(Cc2ccccc2)CC1	SIRT5 block 29
COc1ccc(/C=N/NC(=O)c2ccn[nH]2)cc1Cn1nc(C)c([N+](=O)[O-])c1C	none
CN(C)CCCNC(=S)NCC(c1ccc(Cl)cc1Cl)c1c[nH]c2ccccc12 (stereo not given)	EWS-Fli inh 62.2 (no result: PGC1a acetyl inh)
Cc1noc(C)c1NC(=O)N(C)C[C@@H]1OCCCC[C@@H](C)Oc2ccc(NS(=O)(=O)c3cccs3)cc2C(=O)N([C@H](C)CO)C[C@H]1C	none
O=C(NCCCCc1ccccc1)c1ccccc1F	none
CCOc1ccc(C(=O)CSCCC(=O)O)cc1	SIRT5 block 112.3
COc1ccc2c3c(n(C)c2c1)[C@H](CO)N(Cc1ccccc1)CC31CCN(C(=O)C2CC2)CC1	none (no result: SIRT5 block, PAX8 reporter)
COC(=O)C[C@H]1CC[C@H]2[C@@H](COc3ccc(NC(=O)c4cccs4)cc3C(=O)N2C)O1	none (no result: EWS-Fli inh)
CN1C(=O)c2cc(NC(=O)c3cccc(F)c3)ccc2OC[C@H]2O[C@@H](CC(=O)N3CCc4ccccc4C3)CC[C@@H]21	rRNA inh HTS -26
CO[C@H]1CN(C)C(=O)c2ccc(NC(=O)NC(C)C)cc2OC[C@H](C)N(Cc2cncnc2)C[C@H]1C	none (no result: SIRT5 block, PAX8 reporter)
C[C@H](NC(=O)C[C@H]1CC[C@@H](NC(=O)C2CCC2)[C@H](CO)O1)c1ccccc1	none
CCN(CC)c1ccc(/C=C/c2ccc3ccc(OC)cc3[n+]2CC)cc1	EWS-Fli inh 57, PAX8 reporter 83
CN(C(=O)CSc1nc2ccccc2o1)C1CCS(=O)(=O)C1 (stereo not given)	SIRT5 block 16 (no result: PGC1a acetyl inh)
C[C@@H]1CN([C@@H](C)CO)S(=O)(=O)c2ccc(-c3cncnc3)cc2O[C@@H]1CN(C)Cc1ccccc1	none
C[C@@H]1CN([C@@H](C)CO)C(=O)Cc2cc(NS(C)(=O)=O)ccc2O[C@@H]1CN(C)Cc1ccc(Oc2ccccc2)cc1	none
CC(=O)Nc1nc2cc3c(cc2s1)OCCO3	none (no result: PGC1a acetyl inh)
CCc1ccc(NC(=O)COC(=O)CCCC2=NS(=O)(=O)c3ccccc3N2)cc1	rRNA inh HTS -17
C[C@@H]1CCCCO[C@@H](CN(C)Cc2ccc(Cl)c(Cl)c2)[C@H](C)CN([C@@H](C)CO)C(=O)c2cc(NC(=O)Cc3ccccc3)ccc2O1	PAX8 reporter 86.6 (no result: PGC1a acetyl inh)
O=C(Nc1cc(F)ccc1F)N1CC(=O)N2[C@H](CO)[C@@H](c3ccc(-c4ccccc4)cc3)[C@@H]2C1	none
COc1ccccc1NC(=O)N1CCCCN2[C@@H](CO)[C@@H](c3ccc(C#CC4CCCC4)cc3)[C@@H]2C1	EWS-Fli inh 71.1
C[C@@H]1CN([C@@H](C)CO)S(=O)(=O)c2ccc(C3=CCCCC3)cc2O[C@@H]1CN(C)C(=O)Cc1cccnc1	none (no result: PAX8 reporter)
Cc1noc(C)c1NC(=O)N(C)C[C@H]1OCCCC[C@@H](C)Oc2ccc(NS(=O)(=O)c3c(C)noc3C)cc2C(=O)N([C@H](C)CO)C[C@H]1C	none
COc1cc(OC)c(NC(=O)Nc2ccc(OC)c(OC)c2)cc1Cl	none (no result: EWS-Fli inh, rRNA inh HTS, SIRT5 block, LGR2 antag)
O=C(C1=C[C@H](c2ccccc2)C[C@H](OCc2ccc(CO)cc2)O1)N1CCCC1	none (no result: rRNA inh HTS, LGR2 antag, PGC1a acetyl inh)
C[C@@H]1CN([C@@H](C)CO)C(=O)c2cc(NC(=O)Cc3ccccc3)ccc2O[C@@H]1CN(C)Cc1ccc2c(c1)OCO2	none (no result: EWS-Fli inh)
Cc1ccc(CNC(=O)CN2C(=O)NC(C)(c3cccc(Br)c3)C2=O)cc1 (stereo not given)	rRNA inh HTS -28.9
CC1(C)N=C(N)N=C(N)N1c1cccc(CC(=O)Nc2ccccc2)c1	none (no result: PGC1a acetyl inh)
COc1ccccc1CNc1ncc(-c2ccc(F)cc2)n1C	none
CC1(C(=O)NS(=O)(=O)c2ccccc2)CCN1C(=O)Cc1ccccc1 (stereo not given)	none
Cc1ccc(C)c2nc3sc(C(=O)N4CCOCC4)c(N)c3cc12	none
Cc1nc2ccccc2n1/N=C/c1ccc([N+](=O)[O-])s1	PAX8 reporter 62 (no result: PGC1a acetyl inh)
O=C(Nc1ccccc1F)N[C@@H]1CC[C@H](CCNC(=O)C2CCCC2)O[C@H]1CO	none
COc1cccc(CNC(=O)C[C@H]2C=C[C@H](NC(=O)C3CCC3)[C@H](CO)O2)c1	none
O=C(COC(=O)c1cc([N+](=O)[O-])ccc1N1CCOCC1)Nc1ccc(Cl)cn1	PAX8 reporter 61 (no result: EWS-Fli inh, PGC1a acetyl inh)
COc1ccc(C=NNC(=S)Nc2ccc(F)cc2)cc1OC	LGR2 antag 49.6 (no result: SIRT5 block)
